Measured values published in PubChem BioAssay (NCI).
About 83,000 compounds went through this panel and 20% of them were active in at least one assay; those are over-represented in the sample as a whole.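 Assay: single dose, 48 h. Readout: percent growth (0 = no net growth; negative = cell death). Active: <10.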 Activity calls are given as the source filed them.

system: T-47D breast; test: NCI-60 one-dose screen, 48 h (100 = growth as untreated, 0 = no growth, -100 = all killed); conditions: 10 µM unless noted

Row | Compound | growth
1 | CCOC(=O)N1CCN(CCCCOc2ccc(C(C)(C)CC)cc2)CC1 | 79.7% (inactive)
2 | COC1=C(Br)C(=O)C(OC)=C(Br)C1=O | 106% (inactive)
3 | Cc1cc(C)nc(NC(N)=NCCc2ccccc2)n1 | 36.1% (inactive)
4 | Cc1nn(-c2ccc(Cl)cc2)c(=O)n1CCn1cnc2ccccc21 | 90.8% (inactive)
5 | Brc1ccc(Cn2nnnc2-c2ccn(-c3ccccc3)n2)cc1 | 57.7% (inactive)
6 | O=C1C=C(C(O)c2ccc(O)cc2)C(=O)c2ccccc21 (stereo unspecified) | 80.2% (inactive)
7 | CCCC(=O)N1CCCCC1CC (stereo unspecified) | 110% (inactive)
8 | O=[N+]([O-])c1ccc(/C=N\Nc2ccccc2)cc1 | 72.2% (inactive)
9 | Nc1nc(N)c2nc3c(nc2n1)CCCCCCCCCC3 | 82.1% (inactive)
10 | NC(=O)[C@@H]1CC2CCC1C2 (stereo partly specified) | 113% (inactive)
11 | C[N+](C)(CCCCCC[N+](C)(C)C1c2ccccc2-c2ccccc21)C1c2ccccc2-c2ccccc21 | 108% (inactive)
12 | O=C(c1ccccc1)C(CN1CCOCC1)c1ccccc1 (stereo unspecified) | 64.3% (inactive)
13 | COCCNC1=C(Cl)C(=O)c2ccccc2C1=O | 98.8% (inactive)
14 | CC(C)(C)CC(C)(C)c1ccc(OCCOCC[N+](C)(C)CC(=O)[O-])cc1 | 103% (inactive)
15 | O=C(N/N=C\c1c(O)ccc2ccccc12)C1CC1 | 53.6% (inactive)
16 | COc1cc2nc(Cl)nc(Nc3cccc(C(=O)/C=C/c4ccc(F)cc4)c3)c2cc1OC | 67.6% (inactive)
17 | O=[N+]([O-])c1cccc(/C=N\Nc2ccccc2)c1 | 55.8% (inactive)
18 | Oc1ccccc1/C=N\NC(=S)Nc1ccc(F)cc1 | 42% (inactive)
19 | O=C1c2ccccc2C(=Cc2ccccc2)c2ccccc21 | 29.4% (inactive)

Row | Compound | growth
20 | Nc1c(Cl)cc(N=Nc2ccccc2)cc1Cl | 49.6% (inactive)
21 | Oc1cccc2oc(=S)[nH]c12 | 104% (inactive)
22 | O=C(/C=C\c1ccc2c(c1)OCO2)/C=C/c1ccc2c(c1)OCO2 | 75.6% (inactive)
23 | O=C(O)c1cccc2c1Cc1cc([N+](=O)[O-])ccc1-2 | 106% (inactive)
24 | Cn1cc(-c2csc(-c3cn(CCCN4CCCCC4)c4ccc(Br)cc34)n2)c2cccnc21 | 21.8% (inactive)
25 | O=C(O)c1cccc2c1C(=O)N(c1ccc3c(c1)Cc1ccccc1-3)C2=O | 106% (inactive)
26 | CN(C)c1ccc(N)c2ccccc12 | 80.2% (inactive)
27 | Cc1ccc2c(c1)c1nc3cc(C)c(C)cc3nc1n2CCN(C)C | 23.2% (inactive)
28 | OCC12CCCC(CO)(COC1)C2O (stereo unspecified) | 101% (inactive)
29 | O=C1C=Cc2ncccc2C1=O | 66.6% (inactive)
30 | O=C(NC1=CC(=O)c2ccccc2C1=O)c1ccccc1 | -45.6% (active)
31 | COc1c(N)c2c(c([N+](=O)[O-])c1OC)C(=O)OC2 | 101% (inactive)
32 | CC1c2ccccc2N(S(=O)(=O)c2ccccc2)C1C (stereo unspecified) | 102% (inactive)
33 | COc1ccc(/C=C/C(=O)c2ccc([N+](=O)[O-])cc2)cc1 | 98% (inactive)
34 | c1ccc(C2Cc3ccccc3C2=NC2CCCCC2)cc1 (stereo unspecified) | 93.5% (inactive)
35 | O=C(CI)Nc1ccc(O)c2ccccc12 | -52% (active)
36 | [B-][N+](CC)(CC)c1ccccc1 | 102% (inactive)
37 | CC(C)(C)c1ccc(OCCCCCCCN2CCNCC2)cc1 | 6.54% (active)

system: BT-549 breast; test: as above; conditions: 10 µM unless noted

Row | Compound | growth
38 | CCOC(=O)N1CCN(CCCCOc2ccc(C(C)(C)CC)cc2)CC1 | 82.3% (inactive)
39 | COC1=C(Br)C(=O)C(OC)=C(Br)C1=O | 95.9% (inactive)
40 | Cc1nn(-c2ccc(Cl)cc2)c(=O)n1CCn1cnc2ccccc21 | 97.5% (inactive)
41 | Brc1ccc(Cn2nnnc2-c2ccn(-c3ccccc3)n2)cc1 | 76.8% (inactive)
42 | O=C1C=C(C(O)c2ccc(O)cc2)C(=O)c2ccccc21 (stereo unspecified) | 88.1% (inactive)
43 | CCCC(=O)N1CCCCC1CC (stereo unspecified) | 100% (inactive)
44 | Nc1nc(N)c2nc3c(nc2n1)CCCCCCCCCC3 | 74.5% (inactive)
45 | NC(=O)[C@@H]1CC2CCC1C2 (stereo partly specified) | 94.2% (inactive)
46 | C[N+](C)(CCCCCC[N+](C)(C)C1c2ccccc2-c2ccccc21)C1c2ccccc2-c2ccccc21 | 117% (inactive)
47 | O=C(c1ccccc1)C(CN1CCOCC1)c1ccccc1 (stereo unspecified) | 30.2% (inactive)
48 | COCCNC1=C(Cl)C(=O)c2ccccc2C1=O | 98.2% (inactive)
49 | CC(C)(C)CC(C)(C)c1ccc(OCCOCC[N+](C)(C)CC(=O)[O-])cc1 | 125% (inactive)
50 | COc1cc2nc(Cl)nc(Nc3cccc(C(=O)/C=C/c4ccc(F)cc4)c3)c2cc1OC | 61.4% (inactive)
51 | O=C1c2ccccc2C(=Cc2ccccc2)c2ccccc21 | -3.95% (active)
52 | O=C(/C=C\c1ccc2c(c1)OCO2)/C=C/c1ccc2c(c1)OCO2 | 67.2% (inactive)
53 | Cn1cc(-c2csc(-c3cn(CCCN4CCCCC4)c4ccc(Br)cc34)n2)c2cccnc21 | 70.9% (inactive)
54 | CN(C)c1ccc(N)c2ccccc12 | 80.4% (inactive)
55 | Cc1ccc2c(c1)c1nc3cc(C)c(C)cc3nc1n2CCN(C)C | 50.2% (inactive)
56 | OCC12CCCC(CO)(COC1)C2O (stereo unspecified) | 105% (inactive)
57 | O=C1C=Cc2ncccc2C1=O | 95.5% (inactive)
58 | c1ccc(C2Cc3ccccc3C2=NC2CCCCC2)cc1 (stereo unspecified) | 88.3% (inactive)
59 | O=C(CI)Nc1ccc(O)c2ccccc12 | 44.1% (inactive)
60 | [B-][N+](CC)(CC)c1ccccc1 | 99.3% (inactive)
61 | CC(C)(C)c1ccc(OCCCCCCCN2CCNCC2)cc1 | 69.7% (inactive)
